From PubChem BioAssay (NCI)
This is part of a sample that, as a whole, favours compounds with a hit. Of some 79,000 tested, about 15% had one in any assay. Unmarked numbers belong to inactive results. Active and inactive are the calls of the source. No stated cut-off is given here; in the data, active means growth inhibition above about 70%; inactive means the rest.

Columns and labels:
[1] = NCI Yeast Anticancer Drug Screen. Data for the rad50 strain (AID 155);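 further: 0% = growth of vehicle-only cultures of the same strain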; conditions: S. cerevisiae rad50 strain growth inhibition, active compounds read high
In short: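 Growth of the mutant yeast was measured after compound exposure and referenced to vehicle-treated cultures.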

[2] = NCI Yeast Anticancer Drug Screen. Data for the mec2-1 strain (AID 157); conditions: S. cerevisiae mec2-1 strain, active compounds read high
In short: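 Growth inhibition is read against vehicle-treated controls after compound exposure of the mec2-1 yeast strain, which is defective in DNA damage repair or cell cycle control.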

[3] = NCI Yeast Anticancer Drug Screen. Data for the sgs1 mgt1 strain (AID 161);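 further: 0% = growth of cultures given vehicle only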; conditions: S. cerevisiae sgs1 mgt1 strain, active compounds read high
In short: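 This yeast growth screen uses a strain with defined DNA-repair lesions; compound-treated growth is compared with vehicle-treated growth.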

[4] = NCI Yeast Anticancer Drug Screen. Data for the cln2 rad14 strain (AID 165);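 further: 0% = growth equal to vehicle treated cultures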; conditions: S. cerevisiae cln2 rad14 strain, active compounds read high
In short: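 Growth inhibition, relative to vehicle-treated controls, is the read-out. The test organism is a yeast strain with defined genetic alterations, cln2 rad14.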

[5] = NCI Yeast Anticancer Drug Screen. Data for the bub3 strain (AID 167); conditions: S. cerevisiae bub3 mutant strain, active compounds read high
In short: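 Whole-cell yeast assay. The mutant strain was incubated with compounds, and growth inhibition was determined by comparison with vehicle-treated cells.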

[6] = NCI Yeast Anticancer Drug Screen. Data for the mlh1 rad18 strain (AID 175); conditions: S. cerevisiae mlh1 rad18 strain growth inhibition, active compounds read high
In short: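 Cells of a genetically altered yeast strain, deficient in DNA damage repair, were treated with compound. Their growth was then compared with that of vehicle-treated cultures to give inhibition.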

[7] = at 5.0 µM (retest, dose inferred, filed as 0.5)
[8] = at 50.0 µM (retest, dose inferred, filed as 5.0)

Q: For CCOC(=O)/C=C(\C)c1ccc([N+](=O)[O-])cc1, which growth inhibition [1, 7] is on record?
A: -158%

Q: What about the growth inhibition [1, 8] of the same compound?
A: -127%

Q: What about the growth inhibition ([1]; at 50.0 µM) of the same compound?
A: 36.1%

Q: And the growth inhibition [2, 7]?
A: -49%

Q: And the growth inhibition [2, 8]?
A: -51%

Q: And the growth inhibition ([2]; at 50.0 µM)?
A: -17.3%

Q: And the growth inhibition [3, 7]?
A: -65%

Q: What about the growth inhibition [3, 8] of the same compound?
A: -57%

Q: And the growth inhibition ([3]; at 50.0 µM)?
A: -17.9%

Q: What about the growth inhibition [4, 7] of the same compound?
A: -63%

Q: What about the growth inhibition [4, 8] of the same compound?
A: -69%

Q: And the growth inhibition ([4]; at 50.0 µM)?
A: -94.7%

Q: And the growth inhibition [5, 7]?
A: -63%

Q: What about the growth inhibition [5, 8] of the same compound?
A: -54%

Q: And the growth inhibition ([5]; at 50.0 µM)?
A: 17.1%

Q: And the growth inhibition [6, 7]?
A: -153%

Q: What about the growth inhibition [6, 8] of the same compound?
A: -114%

Q: What about the growth inhibition ([6]; at 50.0 µM) of the same compound?
A: 3.95%

Q: Which growth inhibition [1, 7] does the source give for COc1ccc(Cc2ccccc2C(=O)O)c2ccccc12 here?
A: 97% (active)

Q: And the growth inhibition [1, 8]?
A: 96% (active)

Q: And the growth inhibition ([1]; at 50.0 µM)?
A: 99.1% (active)

Q: And the growth inhibition [2, 7]?
A: 98% (active)

Q: And the growth inhibition [2, 8]?
A: 98% (active)

Q: What about the growth inhibition ([2]; at 50.0 µM) of the same compound?
A: 99.2% (active)

Q: What about the growth inhibition [3, 7] of the same compound?
A: 97% (active)

Q: What about the growth inhibition [3, 8] of the same compound?
A: 99% (active)

Q: And the growth inhibition ([3]; at 50.0 µM)?
A: 99.5% (active)

Q: And the growth inhibition [4, 7]?
A: 95% (active)

Q: And the growth inhibition [4, 8]?
A: 96% (active)

Q: What about the growth inhibition ([4]; at 50.0 µM) of the same compound?
A: 98.7% (active)

Q: And the growth inhibition [5, 7]?
A: 96% (active)

Q: What about the growth inhibition [5, 8] of the same compound?
A: 98% (active)

Q: And the growth inhibition ([5]; at 50.0 µM)?
A: 98.9% (active)

Q: What about the growth inhibition [6, 7] of the same compound?
A: 97% (active)

Q: What about the growth inhibition [6, 8] of the same compound?
A: 98% (active)

Q: And the growth inhibition ([6]; at 50.0 µM)?
A: 99% (active)

Q: With OC(c1ccc(Cl)cc1)c1ccc(Cl)cc1 as the compound, how does the growth inhibition [1, 7] read?
A: -7%

Q: And the growth inhibition [1, 8]?
A: 100% (active)

Q: What about the growth inhibition ([1]; at 50.0 µM) of the same compound?
A: 79% (active)

Q: What about the growth inhibition [2, 7] of the same compound?
A: -11%

Q: What about the growth inhibition [2, 8] of the same compound?
A: 100% (active)

Q: What about the growth inhibition ([2]; at 50.0 µM) of the same compound?
A: 98.2% (active)

Q: And the growth inhibition [3, 7]?
A: -7%

Q: What about the growth inhibition [3, 8] of the same compound?
A: 100% (active)

Q: What about the growth inhibition ([3]; at 50.0 µM) of the same compound?
A: 75.2% (active)

Q: What about the growth inhibition [4, 7] of the same compound?
A: -17%

Q: What about the growth inhibition [4, 8] of the same compound?
A: 100% (active)

Q: And the growth inhibition ([4]; at 50.0 µM)?
A: 85.3% (active)

Q: And the growth inhibition [5, 7]?
A: -11%

Q: What about the growth inhibition [5, 8] of the same compound?
A: 100% (active)

Q: What about the growth inhibition ([5]; at 50.0 µM) of the same compound?
A: 98.8% (active)

Q: What about the growth inhibition [6, 7] of the same compound?
A: -6%

Q: What about the growth inhibition [6, 8] of the same compound?
A: 99% (active)

Q: And the growth inhibition ([6]; at 50.0 µM)?
A: 85.2% (active)

Q: Which results are given for O=C1NC(=O)c2cccc3cccc1c23?
A: growth inhibition [1, 7]: 20%; growth inhibition [1, 8]: 68%; growth inhibition ([1]; at 50.0 µM): 88.4% (active); growth inhibition [2, 7]: 7%; growth inhibition [2, 8]: 25%; growth inhibition ([2]; at 50.0 µM): 52.6%; growth inhibition [3, 7]: 4%; growth inhibition [3, 8]: 37%; growth inhibition ([3]; at 50.0 µM): 80.3% (active); growth inhibition [4, 7]: -5%; growth inhibition [4, 8]: 20%; growth inhibition ([4]; at 50.0 µM): 64.5%; growth inhibition [5, 7]: 3%; growth inhibition [5, 8]: 22%; growth inhibition ([5]; at 50.0 µM): 63.1%; growth inhibition [6, 7]: 7%; growth inhibition [6, 8]: 55%; growth inhibition ([6]; at 50.0 µM): 84.5% (active)

Q: For Cc1ccnc2ccc3ccccc3c12, which growth inhibition [1, 7] is on record?
A: -142%

Q: And the growth inhibition [1, 8]?
A: 22%

Q: What about the growth inhibition ([1]; at 50.0 µM) of the same compound?
A: -17.9%

Q: And the growth inhibition [2, 7]?
A: -48%

Q: What about the growth inhibition [2, 8] of the same compound?
A: -38%

Q: What about the growth inhibition ([2]; at 50.0 µM) of the same compound?
A: -1%

Q: And the growth inhibition [3, 7]?
A: -63%

Q: And the growth inhibition [3, 8]?
A: -21%

Q: What about the growth inhibition ([3]; at 50.0 µM) of the same compound?
A: 20.4%

Q: What about the growth inhibition [4, 7] of the same compound?
A: -62%

Q: And the growth inhibition [4, 8]?
A: -49%

Q: And the growth inhibition ([4]; at 50.0 µM)?
A: 22.3%

Q: What about the growth inhibition [5, 7] of the same compound?
A: -67%

Q: What about the growth inhibition [5, 8] of the same compound?
A: -18%

Q: What about the growth inhibition ([5]; at 50.0 µM) of the same compound?
A: 31%

Q: What about the growth inhibition [6, 7] of the same compound?
A: -138%

Q: What about the growth inhibition [6, 8] of the same compound?
A: -55%

Q: And the growth inhibition ([6]; at 50.0 µM)?
A: 33.3%

Q: Which results are given for Cn1cc(-c2c3c(cc4c2OCO4)OCO3)c2ccccc21?
A: growth inhibition [1, 7]: 4%; growth inhibition [1, 8]: 99% (active); growth inhibition ([1]; at 50.0 µM): 99.2% (active); growth inhibition [2, 7]: -3%; growth inhibition [2, 8]: 98% (active); growth inhibition ([2]; at 50.0 µM): 99.2% (active); growth inhibition [3, 7]: 2%; growth inhibition [3, 8]: 99% (active); growth inhibition ([3]; at 50.0 µM): 99.3% (active); growth inhibition [4, 7]: -9%; growth inhibition [4, 8]: 96% (active); growth inhibition ([4]; at 50.0 µM): 98.8% (active); growth inhibition [5, 7]: -2%; growth inhibition [5, 8]: 99% (active); growth inhibition ([5]; at 50.0 µM): 99.2% (active); growth inhibition [6, 7]: -1%; growth inhibition [6, 8]: 99% (active); growth inhibition ([6]; at 50.0 µM): 99.3% (active)

Q: With CCCCCCCCCCCCCCCCOC(=O)C[n+]1cccc(C(N)=O)c1 as the compound, how does the growth inhibition [1, 7] read?
A: 2%

Q: What about the growth inhibition [1, 8] of the same compound?
A: 50%

Q: And the growth inhibition ([1]; at 50.0 µM)?
A: 89.8% (active)

Q: What about the growth inhibition [2, 7] of the same compound?
A: 8%

Q: And the growth inhibition [2, 8]?
A: 85% (active)

Q: What about the growth inhibition ([2]; at 50.0 µM) of the same compound?
A: 94.4% (active)

Q: What about the growth inhibition [3, 7] of the same compound?
A: 27%

Q: And the growth inhibition [3, 8]?
A: 92% (active)

Q: What about the growth inhibition ([3]; at 50.0 µM) of the same compound?
A: 97.2% (active)

Q: And the growth inhibition [4, 7]?
A: -5%

Q: What about the growth inhibition [4, 8] of the same compound?
A: 22%

Q: What about the growth inhibition ([4]; at 50.0 µM) of the same compound?
A: 36%

Q: What about the growth inhibition [5, 7] of the same compound?
A: -1%

Q: What about the growth inhibition [5, 8] of the same compound?
A: 79% (active)

Q: And the growth inhibition ([5]; at 50.0 µM)?
A: 73% (active)

Q: And the growth inhibition [6, 7]?
A: 42%

Q: And the growth inhibition [6, 8]?
A: 82% (active)

Q: And the growth inhibition ([6]; at 50.0 µM)?
A: 92.3% (active)

Q: For CCCC(=O)c1cc(O)c(O)c(CN(C)Cc2cc(Cl)cc(C)c2O)c1O, which growth inhibition [1, 7] is on record?
A: -8%

Q: And the growth inhibition [1, 8]?
A: 91% (active)

Q: And the growth inhibition ([1]; at 50.0 µM)?
A: 55%

Q: What about the growth inhibition [2, 7] of the same compound?
A: 3%

Q: And the growth inhibition [2, 8]?
A: 97% (active)

Q: And the growth inhibition ([2]; at 50.0 µM)?
A: 52.5%

Q: And the growth inhibition [3, 7]?
A: -11%

Q: And the growth inhibition [3, 8]?
A: 94% (active)

Q: What about the growth inhibition ([3]; at 50.0 µM) of the same compound?
A: 50.5%

Q: And the growth inhibition [4, 7]?
A: -16%

Q: And the growth inhibition [4, 8]?
A: 90% (active)

Q: And the growth inhibition ([4]; at 50.0 µM)?
A: 60.6%

Q: And the growth inhibition [5, 7]?
A: -7%

Q: What about the growth inhibition [5, 8] of the same compound?
A: 97% (active)

Q: What about the growth inhibition ([5]; at 50.0 µM) of the same compound?
A: 49%

Q: And the growth inhibition [6, 7]?
A: 19%

Q: And the growth inhibition [6, 8]?
A: 96% (active)

Q: And the growth inhibition ([6]; at 50.0 µM)?
A: 54.5%

Q: With O=c1[nH]c2ccc([N+](=O)[O-])cc2c2ccc(Cl)cc12 as the compound, how does the growth inhibition [1, 7] read?
A: 3%

Q: What about the growth inhibition [1, 8] of the same compound?
A: 9%

Q: And the growth inhibition ([1]; at 50.0 µM)?
A: 77.2% (active)

Q: And the growth inhibition [2, 7]?
A: -5%

Q: And the growth inhibition [2, 8]?
A: 25%

Q: And the growth inhibition ([2]; at 50.0 µM)?
A: 51.8%

Q: What about the growth inhibition [3, 7] of the same compound?
A: -11%

Q: And the growth inhibition [3, 8]?
A: 16%

Q: What about the growth inhibition ([3]; at 50.0 µM) of the same compound?
A: 61.8%

Q: And the growth inhibition [4, 7]?
A: 1%

Q: What about the growth inhibition [4, 8] of the same compound?
A: 3%

Q: What about the growth inhibition ([4]; at 50.0 µM) of the same compound?
A: -0.3%

Q: What about the growth inhibition [5, 7] of the same compound?
A: 0%

Q: What about the growth inhibition [5, 8] of the same compound?
A: 2%

Q: And the growth inhibition ([5]; at 50.0 µM)?
A: 7.4%

Q: What about the growth inhibition [6, 7] of the same compound?
A: 11%

Q: And the growth inhibition [6, 8]?
A: 40%

Q: What about the growth inhibition ([6]; at 50.0 µM) of the same compound?
A: 71.7% (active)
